Activity calls are given as the source filed them. Unless noted, how the calls were made is not given here.
Experiments:
[1] = tested on: Wnt5a (protein binding on small-molecule microarray); experiment: Wnt5a binders on small-molecule microarray, primary screen, biophysical, 635/667 nm fluorescence (AID 1142); details: 635 nm fluorescence, higher = more signal;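 further: fluorescence read at 667 nm with signal to noise per printed feature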
[2] = cell viability in Huh7 cells, primary screen, cytotoxicity control for HCV replication inhibitor project, CellTiter-Glo luminescence, basal, 48 h (AID 1143); details: Huh7 HCV replicon, higher = more signal, called active from +8 up or from −8 down;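 further: Huh7 hepatoma cells carrying a hepatitis C replication reporter with no stimulus; test concentration not given here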
[3] = P. aeruginosa biofilm formation inhibitors, primary screen, PAO1 strain, BacTiter-Glo luminescence, LB-PBS (AID 1144); details: 12 h, higher = more signal
[4] = CREB reporter modulators without forskolin, primary screen, cell-based, PC12, CRE-LacZ reporter, unstimulated (AID 1145); details: no forskolin, luminescence, 4.5 h, higher = more signal, called active from +8 up or from −8 down
[5] = CREB reporter modulators under forskolin, primary screen, cell-based, PC12, CRE-LacZ reporter, forskolin-stimulated (AID 1146); details: luminescence, 4.5 h, higher = more signal, called active from +8 up or from −8 down;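 further: PC12 cells with 6xCRE LacZ reporter stimulated by forskolin 10 µM; beta-galactosidase reporter signal reflecting CREB driven transcription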
[6] = biological target: Streptavidin (Streptomyces avidinii) (UniProt P22629); experiment: streptavidin binders on small-molecule microarray, primary screen, artefact control for SMM compound annotation, biophysical, 635/667 nm fluorescence (AID 1147); details: streptavidin binding, higher = more signal;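 further: signal reflects streptavidin binding to arrayed compounds as a control protein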
Chain of Streptavidin (Streptomyces avidinii) (P22629 whole entry, looked up): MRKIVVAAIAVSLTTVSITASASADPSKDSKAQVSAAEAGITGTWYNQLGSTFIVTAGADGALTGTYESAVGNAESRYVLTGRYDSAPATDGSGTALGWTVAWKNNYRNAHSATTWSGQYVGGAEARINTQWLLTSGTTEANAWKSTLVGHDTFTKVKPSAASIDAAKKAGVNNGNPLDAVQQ

[7] = small-molecule binders of probe aInhba, primary screen, biochemical, small-molecule microarray, 635/667 nm fluorescence (AID 1148); details: higher = more signal;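 further: score merges 667nm spot fluorescence with signal-to-noise for antibody binding to printed compounds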
Torsin-1A (Homo sapiens) [8] = biological target: Torsin-1A (Homo sapiens) (UniProt O14656); experiment: torsin A binders from cell lysate, primary screen, small-molecule microarray, wild-type, 635/667 nm (AID 1149); details: COS7 hTOR1A-WT lysate, 635 nm fluorescence, higher = more signal
Chain of Torsin-1A (Homo sapiens) (O14656 whole entry, looked up): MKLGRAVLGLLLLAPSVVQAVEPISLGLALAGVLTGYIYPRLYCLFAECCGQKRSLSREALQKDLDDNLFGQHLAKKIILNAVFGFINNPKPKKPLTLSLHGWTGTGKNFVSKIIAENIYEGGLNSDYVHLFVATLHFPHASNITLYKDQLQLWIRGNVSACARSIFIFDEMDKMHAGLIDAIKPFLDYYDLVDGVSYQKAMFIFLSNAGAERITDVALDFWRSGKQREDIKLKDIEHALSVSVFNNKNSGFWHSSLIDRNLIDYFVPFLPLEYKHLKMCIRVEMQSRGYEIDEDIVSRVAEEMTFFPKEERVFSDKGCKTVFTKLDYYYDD

Torsin-1A (Homo sapiens) [9] = biological target: Torsin-1A (Homo sapiens) (UniProt O14656); experiment: small-molecule binders of mutant TOR1A in lysate, primary screen, cell lysate, small-molecule microarray, COS7 lysate, 635/667 nm fluorescence (AID 1150); details: COS7 hTOR1A mutant lysate, 635 nm fluorescence, higher = more signal;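 further: score pools 667 nm emission and signal to noise measuring lysate protein binding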
[10] = tested on: Sonic hedgehog protein (Shh); experiment: small-molecule binders of Shh protein, primary screen, biochemical, small-molecule microarray, 635/667 nm fluorescence (AID 1151); details: small-molecule microarray binding, 635 nm fluorescence; higher = more signal;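 further: Shh protein binding to compounds spotted on small-molecule microarray slides; score combines spot fluorescence intensity with signal-to-noise across triplicate slides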
[11] = E. coli DRC41 culture turbidity changes, primary screen, E. coli filamentation inducer project, strain DRC41, OD650, 48 h (AID 1152);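 further: E. coli MC1000 strain DRC41 lacking acrAB efflux pump and sulA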; details: E. coli DRC41 (acrAB sulA), higher = more signal, called active from +8 up or from −8 down
[12] = small-molecule binders of probe aLefty1, primary screen, biochemical, small-molecule microarray, 635/667 nm fluorescence (AID 1153); details: higher = more signal;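 further: score merges spot fluorescence with signal-to-noise ratio from the scanned slide images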
[13] = PSAC antagonists in infected red cells, primary screen, cell-based, P. falciparum Indochina, OD700, 1 h (AID 1154); details: P. falciparum Indochina infected RBC osmotic lysis, higher = more signal, called active from +8 up or from −8 down
[14] = PSAC antagonists in infected red cells, primary screen, cell-based, P. falciparum Indochina, OD700, 2 h (AID 1155);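 further: lysis reports solute entry through the parasite surface anion channel PSAC; channel blockers reduce lysis of infected cells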; details: P. falciparum Indochina infected erythrocytes, osmotic lysis OD700; higher = more signal, called active from +8 up or from −8 down
[15] = osmotic lysis modulators in infected erythrocytes, primary screen, PSAC antagonist project, cell-based, P. falciparum Indochina, OD700, 3 h (AID 1156); details: higher = more signal, called active from +8 up or from −8 down
[16] = PSAC antagonists in infected red cells, primary screen, cell-based, P. falciparum Indochina, OD700, 18 h (AID 1157); details: P. falciparum Indochina infected erythrocytes, osmotic lysis OD700, 18 h; higher = more signal, called active from +8 up or from −8 down
[17] = modulators of S6 phosphorylation in cells, primary screen, cell-based, A549, cytoblot, luminescence, serum-stimulated (AID 1158); details: A549 phospho-S6 cytoblot, 5 h, higher = more signal;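 further: serum-stimulated A549 lung adenocarcinoma cells; signal is phosphorylated S6 detected by cytoblot immunostaining with HRP secondary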
[18] = biological target: NADPH oxidase 2 (Homo sapiens) (UniProt P04839); experiment: NOX2-dependent H2O2 signal modulators, primary screen, NOX inhibitor project, cell-based, HEK293-NOX2, PMA-stimulated, Amplex Red fluorescence (AID 1159); details: 45 min, higher = more signal, called active from +8 up or from −8 down; further: test concentration not given here
Chain of NADPH oxidase 2 (Homo sapiens) (P04839 whole entry, looked up): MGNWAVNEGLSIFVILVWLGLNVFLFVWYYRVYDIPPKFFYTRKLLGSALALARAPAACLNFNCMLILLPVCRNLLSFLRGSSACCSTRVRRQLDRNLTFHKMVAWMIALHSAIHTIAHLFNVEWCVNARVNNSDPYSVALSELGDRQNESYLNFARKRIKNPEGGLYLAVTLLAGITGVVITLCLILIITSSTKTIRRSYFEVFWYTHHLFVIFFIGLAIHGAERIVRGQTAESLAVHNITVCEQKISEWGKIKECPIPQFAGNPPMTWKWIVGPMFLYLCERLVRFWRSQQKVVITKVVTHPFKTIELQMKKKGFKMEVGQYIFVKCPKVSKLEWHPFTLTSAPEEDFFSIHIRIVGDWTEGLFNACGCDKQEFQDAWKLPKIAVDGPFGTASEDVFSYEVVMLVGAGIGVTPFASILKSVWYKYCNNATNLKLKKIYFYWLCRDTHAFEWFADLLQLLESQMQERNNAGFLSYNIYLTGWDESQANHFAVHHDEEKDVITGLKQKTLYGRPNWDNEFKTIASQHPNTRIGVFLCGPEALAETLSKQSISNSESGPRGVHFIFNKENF

[19] = biological target: NADPH oxidase 4 (Homo sapiens) (UniProt Q9NPH5); experiment: NOX4-dependent H2O2 signal modulators, primary screen, NOX inhibitor project, cell-based, HEK293-NOX4, tetracycline-induced, Amplex Red fluorescence (AID 1160); details: 45 min, higher = more signal, called active from +8 up or from −8 down
Chain of NADPH oxidase 4 (Homo sapiens) (Q9NPH5 whole entry, looked up): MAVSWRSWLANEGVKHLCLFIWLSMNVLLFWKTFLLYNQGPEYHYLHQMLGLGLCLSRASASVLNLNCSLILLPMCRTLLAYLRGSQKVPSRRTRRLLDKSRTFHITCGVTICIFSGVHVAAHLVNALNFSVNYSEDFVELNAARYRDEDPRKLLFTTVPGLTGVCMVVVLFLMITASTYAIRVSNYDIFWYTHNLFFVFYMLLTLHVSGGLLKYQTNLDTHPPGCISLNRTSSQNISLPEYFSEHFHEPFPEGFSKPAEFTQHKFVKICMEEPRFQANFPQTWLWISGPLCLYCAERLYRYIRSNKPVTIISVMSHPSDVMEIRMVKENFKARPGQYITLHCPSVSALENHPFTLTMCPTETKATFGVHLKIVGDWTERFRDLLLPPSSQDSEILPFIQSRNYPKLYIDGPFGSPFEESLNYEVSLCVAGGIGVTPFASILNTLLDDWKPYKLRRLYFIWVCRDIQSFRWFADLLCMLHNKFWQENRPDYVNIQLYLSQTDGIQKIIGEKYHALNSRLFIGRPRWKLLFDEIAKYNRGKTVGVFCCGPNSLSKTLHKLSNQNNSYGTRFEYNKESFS

[20] = biological target: NADPH oxidase 5 (Homo sapiens) (UniProt Q96PH1); experiment: NOX5-dependent H2O2 signal modulators, primary screen, NOX inhibitor project, cell-based, HEK293-NOX5, Amplex Red fluorescence (AID 1161); details: HEK293-NOX5, ionomycin, 45 min, higher = more signal
Chain of NADPH oxidase 5 (Homo sapiens) (Q96PH1 whole entry, looked up): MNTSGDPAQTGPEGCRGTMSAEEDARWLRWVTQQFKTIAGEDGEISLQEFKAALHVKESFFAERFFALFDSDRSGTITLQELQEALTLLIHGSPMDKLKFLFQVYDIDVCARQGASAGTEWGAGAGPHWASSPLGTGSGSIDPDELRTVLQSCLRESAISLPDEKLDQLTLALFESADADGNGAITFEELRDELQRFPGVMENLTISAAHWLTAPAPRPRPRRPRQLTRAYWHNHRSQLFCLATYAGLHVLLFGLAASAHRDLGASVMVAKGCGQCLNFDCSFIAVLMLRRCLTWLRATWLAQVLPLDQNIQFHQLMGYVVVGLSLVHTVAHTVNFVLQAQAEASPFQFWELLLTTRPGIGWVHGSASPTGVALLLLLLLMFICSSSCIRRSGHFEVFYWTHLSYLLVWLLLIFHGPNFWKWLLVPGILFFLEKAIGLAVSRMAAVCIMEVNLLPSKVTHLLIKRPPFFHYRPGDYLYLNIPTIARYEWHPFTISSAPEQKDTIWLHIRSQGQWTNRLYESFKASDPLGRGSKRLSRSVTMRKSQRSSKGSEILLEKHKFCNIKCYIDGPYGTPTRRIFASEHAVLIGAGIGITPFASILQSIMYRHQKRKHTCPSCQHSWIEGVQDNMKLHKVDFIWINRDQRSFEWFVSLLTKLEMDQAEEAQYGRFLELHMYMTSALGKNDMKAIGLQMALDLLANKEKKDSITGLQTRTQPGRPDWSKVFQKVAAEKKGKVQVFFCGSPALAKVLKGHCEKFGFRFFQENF

Structure (SMILES)	composite z-score [1]	z-score [2]	z-score [3]	z-score [4]	z-score [5]	composite z-score [6]	composite z-score [7]	composite z-score (Torsin-1A (Homo sapiens) [8])	composite z-score (Torsin-1A (Homo sapiens) [9])	composite z-score [10]	z-score [11]	composite z-score [12]	z-score [13]	z-score [14]	z-score [15]	z-score [16]	z-score [17]	z-score [18]	z-score [19]	z-score [20]
COc1ccc(C(O)C2C=CC3C(=O)N(c4ccccc4)C(=O)C3N2Nc2ccc(C(C)C)cc2)c2ccccc12 (stereo not given)	0.295	0.0927 (inactive)	-1.88 (inactive)	0.632 (inactive)	-0.557 (inactive)	1.92	0.216	0.724	1.01	-0.328	-0.534 (inactive)	0.4	1.68 (inactive)	1.35 (inactive)	0.155 (inactive)	1.27 (inactive)	-1.09	0.373 (inactive)	-2.59 (inactive)	-3.17
[N-]=[N+]=NC[C@H](Cc1ccccc1)NC(=O)c1ccccc1	-0.022	-0.34 (inactive)	0.138 (inactive)	0.6 (inactive)	-0.308 (inactive)	0.148	-0.0695	0.601	0.265	-0.0168	1.44 (inactive)	0.0606	0.0465 (inactive)	0.872 (inactive)	0.264 (inactive)	0.432 (inactive)	-0.282	0.192 (inactive)	-0.441 (inactive)	0.122
C=C(COC)C(=O)CC[C@H](OC(=O)c1cccnc1)c1ccc(CO)o1	0.196	-0.319 (inactive)	0.312 (inactive)	0.522 (inactive)	0.756 (inactive)	-0.184	0.13	2.19	-0.0291	1.41	-0.471 (inactive)	-0.147	0.904 (inactive)	0.0112 (inactive)	-0.376 (inactive)	0.063 (inactive)	-0.262	0.337 (inactive)	-0.159 (inactive)	0.221
CC(C)C(=C=CC[C@@H](O)c1cccc(OCCO)c1)C[C@@H](O)COCc1ccccc1	0.139	-2.36 (inactive)	0.232 (inactive)	7.66 (inactive)	-1 (inactive)	-0.506	-0.165	-0.134	-0.377	1.06	1.74 (inactive)	-0.504	12.8 (active)	-0.6 (inactive)	1.76 (inactive)	-2.05 (inactive)	3.5	-1.19 (inactive)	-1.2 (inactive)	-2.4
CCOC(=O)C[C@H]1[C@H](OC(=O)c2ccccc2-c2ccccc2)[C@@H](NC(=O)c2ccccc2)c2cc(OCCCO)ccc2N1C(=O)c1ccccc1	0.309	-0.208 (inactive)	0.867 (inactive)	2.38 (inactive)	0.908 (inactive)	0.19	-0.157	0.0802	0.261	0.259	-1.13 (inactive)	-0.0547	1.61 (inactive)	0.0478 (inactive)	1.11 (inactive)	0.256 (inactive)	-0.133	0.418 (inactive)	0.884 (inactive)	0.838
O=C1O[C@H](c2ccccc2)[C@H](c2ccccc2)N2[C@H]1[C@@H](C(=O)N1CCCCCCC1)[C@]1(C(=O)Nc3ccc(C#CC4(O)CCCCCC4)cc31)[C@H]2c1ccccc1OCCO	2.32	-3.52 (inactive)	-0.41 (inactive)	0.335 (inactive)	-0.0926 (inactive)	4.02	1.97	3.75	3.55	2.09	-0.0659 (inactive)	2.87	0.707 (inactive)	0.216 (inactive)	-0.168 (inactive)	0.614 (inactive)	0.43	0.643 (inactive)	0.485 (inactive)	1.56
COc1ccc(C#Cc2ccc3c(c2)[C@]2(C(=O)N3)[C@H](c3ccc(OCCO)cc3)N3[C@H](c4ccccc4)[C@H](c4ccccc4)OC(=O)[C@H]3[C@@H]2C(=O)N2CCc3cc(OC)c(OC)cc3C2)cc1	1.04	-0.632 (inactive)	-0.221 (inactive)	0.478 (inactive)	0.198 (inactive)	1.83	-0.308	0.394	0.722	2.15	-0.433 (inactive)	-0.261	3.24 (inactive)	2.77 (inactive)	1.15 (inactive)	1.1 (inactive)	-0.298	0.661 (inactive)	0.621 (inactive)	0.27
CCCCCCCCCCC(O)C1C=CC2C(=O)N(c3ccccc3)C(=O)C2N1Nc1ccccc1F (stereo not given)	-0.13	0.325 (inactive)	-0.425 (inactive)	-1.09 (inactive)	0.476 (inactive)	0.282	0.0074	-0.35	-0.524	-0.992	-1.43 (inactive)	0.145	2.64 (inactive)	1.45 (inactive)	-0.518 (inactive)	1.91 (inactive)	-0.827	-0.534 (inactive)	0.101 (inactive)	-1.24
C[C@@H]1ON(c2ccc(I)cc2)[C@H](c2ccc(OC(=O)OC(C)(C)C)cc2)[C@H]1C(=O)N1C(=O)OC[C@H]1Cc1ccccc1	0.0472	-1.32 (inactive)	-0.829 (inactive)	-0.415 (inactive)	-0.642 (inactive)	0.573	-0.0468	0.0475	0.624	0.639	2.67 (inactive)	-0.191	0.789 (inactive)	-0.474 (inactive)	0.546 (inactive)	-1.73 (inactive)	1.5	-5.57 (inactive)	0.237 (inactive)	1.39

Reference: PubChem BioAssay
